# Measured values as given in PubChem BioAssay (EPA / NIEHS).
# Activity calls are given as the source filed them. How the source made its calls: active means hit-call score of the fitted dose curve at least 0.9, where 1 is the maximum; inactive means score below 0.9.
# Test: ATG_DR4_LXR_CIS: Attagene CIS-FACTORIAL HepG2 Assay for human Liver X Receptor (LXR), DR4 submotif (AID 2282929)
# Conditions: HepG2 Attagene DR4 cis-reporter, mRNA transcription; actives raise or lower the signal
# Description: ATG_CIS is a cell-based, multiplexed-readout assay that uses HepG2, a human liver cell line, with measurements taken at 24 hours after chemical dosing in a 24-well plate.ATG_DR4_LXR_CIS is one of 52 assay component(s) measured or calculated from the ATG_CIS assay. It is designed to make measurements of mRNA induction, a form of inducible reporter, as detected with fluorescence intensity signals by Reverse transcription polymerase chain reaction (RT-PCR) and Capillary electrophoresis technology.Data from the assay component ATG_DR4_LXR_CIS was analyzed into 1 assay endpoint. This assay endpoint, ATG_DR4_LXR_CIS, was analyzed with bidirectional fitting relative to DMSO as the negative control and baseline of activity. Using a type of inducible reporter, measures of mRNA for gain or loss-of-signal activity can be used to understand the reporter gene at the transcription factor-level as they relate to the gene NR1H2 and NR1H3. Furthermore, this assay endpoint can be referred to as a primary readout, because this assay has produced multiple assay endpoints where this one serves a reporter gene function. To generalize the intended target to other relatable targets, this assay endpoint is annotated to the nuclear receptor intended target family, where the subfamily is non-steroidal.
# Human liver HepG2 cells are transiently transfected with multiple reporter transcription units (MRTUs) in 6-well plates using FuGene 6 reagent (Roche; 3 ml FuGene/1 mg DNA). The MRTU constructs are regulated by a cis-regulating element (promoter). […] A major difference between the CIS and TRANS system is that in CIS activities of endogenous TFs are measured, whereas the TRANS assay evaluates changes in activities of exogenous, chimeric NR-Gal4 proteins. […] At the end of 24 hour incubation, total RNA was isolated using TriZol reagent (Invitrogen). The isolated RNA is then reverse-transcribed using oligo(dT) primer and Mo-MLV reverse transcriptase (Invitrogen) with DNAse I (Ambion) treatment for 30 min. The one-tenth of the produced cDNA was amplified by PCR using Taq DNA polymerase (Invitrogen) and two reporter sequence-specific primers. The PCR products were fluorescently labeled by primer extension with 6-arboxyfluorescein (6-FAM) 5'-labeled reporter sequence-specific primer (2 min at 95 C, 20 s at 68 C and 10 min at 72 C) and these products were digested with 5U of HpaI (New England Biolabs) for 2h at 37 C. The fragments were purified using Qiaquick PCR columns (Qiagen), analyzed on an ABI 3130xL genetic analyzer (Applied Biosystems) with peak positions identified by using a set of X-rhodamine (ROX)-labeled MapMarker1000 molecular weight standards (BioVentures). The raw capillary electrophoresis data was processed using Attagraph software (Attagene).
SMILES,outcome,AC50
CCN(CC)c1cccc(C)c1,inactive,–
Cc1c(Cl)cccc1Cl,inactive,–
CCCCCCCCCCCCCc1ccccc1,inactive,–
CC(C)=CCl,inactive,–
C=Cc1ccc(OC(C)=O)cc1,inactive,–
CC(=O)CCC1=C(C)CCCC1(C)C,inactive,–
CC(=O)OC(C)c1ccccc1 (stereo not given),inactive,–
CC(=O)OCc1ccccc1,inactive,–
CN(C)Cc1cc(CN(C)C)c(O)c(CN(C)C)c1,inactive,–
Clc1cc(Cl)c(Cl)c(Cl)c1Cl,inactive,–
CCCCOCCOC(=O)COc1ccc(Cl)cc1Cl,inactive,–
CC(CC=O)CC(C)(C)C (stereo not given),inactive,–
[Cl][Eu]([Cl])[Cl],inactive,–
Cc1cccc(C(C)(C)C)c1O,inactive,–
CC(C)(CO)COC(=O)C(C)(C)CO,inactive,–
Cc1ccc(C)c(OCCCC(C)(C)C(=O)O)c1,inactive,–
C=C(C)C1CC=C(C)C(OC(C)=O)C1 (stereo not given),inactive,–
C1CCSC1,inactive,–
c1ccc2c(c1)[nH]c1ccccc12,inactive,–
CCOC(=O)CC(=O)c1ccccc1,inactive,–

SMILES,outcome,AC50
CC=CC(=O)OCC(C)C,inactive,–
CO[Si](CCCS)(OC)OC,inactive,–
CCc1cccc(CC)c1,inactive,–
CCCCCCCCCCCC(=O)OCC,inactive,–
C=CCCCCCCCCC=O,inactive,–
C=Cc1cccc(C)c1,inactive,–
CCOC(=O)/C=C\C(=O)OCC,inactive,–
CCOc1ccc(NC(N)=O)cc1,inactive,–
COC(=O)c1ccc(C(=O)OC)c(C(=O)OC)c1,inactive,–
CC(=O)c1ccccc1O,inactive,–
O=C1CCCCCCCCCCC1,inactive,–
CCCCc1ccc(Cl)cc1,inactive,–
CC(=O)c1ccc(S(=O)(=O)NC(=O)NC2CCCCC2)cc1,inactive,–
CN1CCN(C)CC1,inactive,–
O=C(C=Cc1ccccc1)OCCc1ccccc1,–,24.8 µM (active)
CC(C)c1ccc(O)c(C(C)C)c1,inactive,–
O=C(Nc1ccccc1)c1cc(Cl)ccc1O,inactive,–
C[Si]1(C)O[Si](C)(C)O[Si](C)(C)O[Si](C)(C)O[Si](C)(C)O1,–,36.2 µM (active)
O=C(O)/C=C/c1ccccc1,inactive,–
CCC(=O)C1CC(C(C)C)CC=C1C (stereo not given),inactive,–
